Assay outcomes from PubChem.
TDP1 cell noCPT – qHTS for Inhibitors of human tyrosyl-DNA phosphodiesterase 1 (TDP1): qHTS in cells in absence of CPT | DT40 Tdp1-/- hTDP1 cells, no CPT, ATP luminescence, 48 h | 420,000 compounds, 15% hits | Potency, µM (highest dose often 46.2 µM), for the others: top-dose activity change, negative = growth inhibition, hits mostly inhibitors; also: potency is read from the fitted curve at half-maximal effect; % is scaled to controls: 0 for no effect and ±100 for the full control effect; nearly all actives have a fitted effect of over 55% in size
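Chicken DT40 Tdp1-/- cells stably complemented with human TDP1 were seeded at 400 cells/well with DMSO in place of 20 nM camptothecin. After compound pinning, cells grew at least 48 hr at 37 °C; viability read by CellTiter-Glo luminescence.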
IL-1B inflam inh – qHTS for Inhibitors of Inflammasome Signaling: IL-1-beta AlphaLISA Primary Screen; AID 743279, 2014; THP-1 LPS/ATP IL-1B secretion, AlphaLISA, 16 h; stronger effect = lower value; 360,000 compounds, 4.7% hits; activity change, % at 57.5 µM; in the data active = activity change below about -50%; inconclusive = mostly about -30% to -49%; also: % is scaled to controls: 0 for no effect and ±100 for the full control effect
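Secreted IL-1B measured by AlphaLISA bead assay after 16 h compound exposure of THP-1 cells; compounds (final up to 57.5 uM) added 1 h before LPS (250 ng/mL) and ATP (1.25 mM) stimulation; lower signal means less secretion.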
TDP1 block – qHTS Assay for Inhibitors of Tyrosyl-DNA Phosphodiesterase (TDP1) | Tyrosyl-DNA phosphodiesterase 1 (Homo sapiens), Q9NUW8 | Potency, µM (top dose mostly 130 µM), for inactives: at the top dose activity change, negative = inhibition, hits mostly inhibitors | recombinant TDP1, AlphaScreen DNA substrate cleavage | 350,000 compounds, 0.28% hits; also: potency is read from the fitted curve at half-maximal effect; % is scaled to controls: 0 for no effect and ±100 for the full control effect; nearly all actives have a fitted effect of over 40% in size
Target sequence (Q9NUW8 whole entry, looked up): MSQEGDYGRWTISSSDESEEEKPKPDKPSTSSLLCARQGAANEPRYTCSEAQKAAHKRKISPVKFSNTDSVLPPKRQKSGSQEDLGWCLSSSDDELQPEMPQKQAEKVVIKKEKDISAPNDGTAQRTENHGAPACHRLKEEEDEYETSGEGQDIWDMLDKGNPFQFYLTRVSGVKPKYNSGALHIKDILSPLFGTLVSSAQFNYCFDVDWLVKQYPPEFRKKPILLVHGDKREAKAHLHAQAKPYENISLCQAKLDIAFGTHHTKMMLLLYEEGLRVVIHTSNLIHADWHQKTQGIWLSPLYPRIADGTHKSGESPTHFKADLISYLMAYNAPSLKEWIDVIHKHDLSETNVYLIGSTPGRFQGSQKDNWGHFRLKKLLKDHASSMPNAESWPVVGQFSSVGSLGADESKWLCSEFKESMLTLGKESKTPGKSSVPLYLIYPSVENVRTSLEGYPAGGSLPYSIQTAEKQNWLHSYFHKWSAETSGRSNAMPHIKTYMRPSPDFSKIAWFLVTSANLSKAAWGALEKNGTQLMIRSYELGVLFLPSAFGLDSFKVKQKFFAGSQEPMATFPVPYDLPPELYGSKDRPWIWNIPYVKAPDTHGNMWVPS
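Compounds were preincubated with Tdp1 (1 nM final) for 15 min at room temperature before substrate (15 nM final) started a 5 min reaction; beads (10 ug/ml final) were then added for 10 min before AlphaScreen detection.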
TGFb inhibitor – qHTS for Inhibitors of TGF-b | Potency, µM (highest dose often 46.1 µM), for the others: at the top dose activity, negative = inhibition, most hits filed as inhibitors | AID 588855, 2011 | HepG2 CAGA-GFP TGF-b/SMAD3 reporter, GFP fluorescence, 18 h; TGF-beta stimulated, 500 pg/mL final | 410,000 compounds, 1.2% hits; also: potency is read from the fitted curve at half-maximal effect; % is scaled to controls: 0 for no effect and ±100 for the full control effect; nearly all actives have a fitted effect of over 65% in size
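Read-out: total well GFP (ex488/em500-530) summed from mean per-cell fluorescence. Cells: HEPG2 CAGA-GFP, 1% FBS DMEM, 18 h at 37 degrees C with 500 pg/mL final TGF-beta. Unstimulated wells served as the full-inhibition control; stimulated DMSO wells = 0%.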
TDP1 cell CPT – qHTS for Inhibitors of human tyrosyl-DNA phosphodiesterase 1 (TDP1): qHTS in cells in presence of CPT | Potency, µM (titrated, usually from 46.2 µM), inactives show top-dose activity change, negative = growth inhibition, usual class: inhibitors | chicken DT40 Tdp1-/-;hTDP1 cells + 20 nM CPT, ATP luminescence, 48 h | 420,000 compounds, 12% hits; also: potency is read from the fitted curve at half-maximal effect; % is scaled to controls: 0 for no effect and ±100 for the full control effect; nearly all actives have a fitted effect of over 55% in size
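Chicken DT40 Tdp1-/- cells stably complemented with human TDP1 were seeded at 400 cells/well in medium containing 20 nM camptothecin, exposed to pin-transferred compounds, and grown at 37 °C for at least 48 hr. Viability was read as ATP luminescence.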
HepG2 tox – qHTS for Inhibitors of TGF-b: Cytotox Counterscreen; 410,000 compounds, 0.76% hits; HepG2 CAGA-GFP viability, ATP luminescence, 18 h; Potency, µM (highest dose often 46.1 µM), for the others: at the top dose activity change, negative = cytotoxicity, most hits filed as cytotoxic; AID 588856, 2011; also: potency is read from the fitted curve at half-maximal effect
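HepG2 CAGA-GFP cells (1000/well, DMEM with 1% FBS) received compound, then TGF-beta at 500 pg/mL final, and were incubated 18 hours at 37 degrees C. Viability was read by CellTiter-Glo luminescence. Media-only wells were set as complete cell-killing and DMSO as no toxicity.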
Numbers without * were called inactive; ? = inconclusive; / = no result given; [ ] = another dose, or the depositor's remark. A selection: hits, their analogues and other compounds. The true share with any hit is near 19%. Unless noted, calls follow the shape of the dose curve; as a rule, active = well fitted curve in the direction sought with a large enough effect; inconclusive = small, poorly fitted or top-dose-only effect, or another doubt; inactive = no such curve, though single readings can be large; an effect the other way counts as inactive or inconclusive.

SMILES	TDP1 cell noCPT	IL-1B inflam inh	TDP1 block	TGFb inhibitor	TDP1 cell CPT	HepG2 tox
COc1ccc(OC)c(C(=O)c2ccc(C(=O)Nc3ccc4ccccc4c3)cc2)c1	18µM*	-7	4%	-8%	21µM*	-35%
CCn1c2c(c(=O)n3ncc(C(=O)Nc4ccc(OC(F)(F)F)cc4)c13)CN(Cc1ccc(OC)cc1)CC2	23µM*	/	9%	?	?	-17%
Fc1ccc(Nc2ccnc(Nc3ccc(F)cc3)n2)cc1	18µM*	-94*	-3%	0%	16µM*	-51%
CCOc1ccccc1CNCc1cccn1-c1nnc(N2CCN(c3ccccc3)CC2)s1	3.3µM*	/	7%	?	5.8µM*	-83%
COc1ccc(C(=O)NCCNc2nc3cc(C)cc(C)c3cc2C#N)nc1	-20%	-2	/	/	-7%	/
COc1cc2cc(CN(Cc3nnnn3Cc3ccccc3)CC3CCCO3)c(=O)[nH]c2cc1OC (stereo not drawn)	?	-20	6%	18%	?	1%
O=c1cc(NCCO)c2ccccc2o1	0%	0	2%	1%	2%	9%
Cc1cc(C)c(S(=O)(=O)N2CCCCC2)cc1N(C)S(=O)(=O)c1ccc(Cl)cc1	16µM*	?	0%	3%	23µM*	1%
O=C1c2ccccc2C(=O)c2c([N+](=O)[O-])ccc(O)c21	21µM*	-28	/	0%	-16%	1%
O=C(Nc1ccncc1)c1cc(-c2cccc(Br)c2)nc2ccccc12	?	-78*	/	0%	?	-38%
Cc1nc(NCCc2ccccc2)c2nnn(Cc3ccccc3)c2n1	?	-9	/	1%	-6%	2%
COc1ccc(CNC(=O)C2Cc3c(-c4cccc(F)c4)ccnc3O2)cc1OC (stereo not drawn)	?	-11	/	-4%	8.2µM*	-76%
Cc1ccc2occ(/C=N/NC(N)=S)c(=O)c2c1	26µM*	18	3%	-1%	?	8%
CC(C)OC(=O)c1c(-c2ccc(C(C)C)cc2)csc1NC(=O)C1CCCO1 (stereo not drawn)	15µM*	16	-7%	-1%	?	-32%
CCCN(CCC)Cc1cc(=O)oc2cc(C)c(C)cc12	?	15	/	?	?	-3%
COC(=O)c1cccc(Cn2c(Cl)c(/C=N/NC(=O)c3ccco3)sc2=O)c1	9.2µM*	?	-5%	2%	?	-11%
O=[N+]([O-])c1nn(-c2ccc(Cl)cc2)n(O)c1=NCc1ccncc1	10µM*	?	5%	?	5.2µM*	-28%
NNc1nc2c(F)cccc2s1	15µM*	5	8%	-13%	?	-7%
C/C(=N/NC(=O)C(O)(c1ccccc1)c1ccccc1)c1ccc([N+](=O)[O-])o1	21µM*	-3	-8%	?	21µM*	-63%
COc1ccc(Br)cc1C(=O)NC(=S)Nc1ccc(CN2CCOCC2)cc1	13µM*	-68*	8%	-8%	18µM*	-17%
COc1ccc2c(c1)-c1nc(NC(=O)c3cc(Cl)ccc3OC)sc1CC2	?	/	-7%	-2%	8.2µM*	-1%
Cc1cc2c(cc1C)N[C@]1(C[C@H]3CCC(=O)N4CC[C@@H](C1)[C@@H]34)C(=Nc1ccccc1C)N2	?	/	/	?	-81%	-25%
O=C(N/N=C/c1ccccc1O)C1(O)c2ccccc2-c2ccccc21	5.8µM*	73	11%	?	8.2µM*	-39%
COc1ccc(C(NC(=O)C2CCN(CCCOc3ccccc3)CC2)c2ccccn2)cc1 (stereo not drawn)	-17%	-13	/	11%	-25%	-10%
CC(=O)Nc1ccc(NC(=O)c2cccc(S(=O)(=O)N(C)C3CCCCC3)c2)cc1	?	56	1%	-1%	?	-1%
SMILES	TDP1 cell noCPT	IL-1B inflam inh	TDP1 block	TGFb inhibitor	TDP1 cell CPT	HepG2 tox
COc1ccc(NC(=O)c2cc3c(=O)n(Cc4cccs4)ccc3nc2C)cc1	?	/	2%	-22%	?	-14%
CC(=O)c1cccc(NC(=O)c2sc(-n3nc(C)c(Cc4ccccc4)c3C)nc2C)c1	?	/	-1%	-61%	?	-13%
O=S(=O)(Nc1ccc2nc(-c3ccc(Br)o3)[nH]c2c1)c1ccccc1	/	/	3%	/	/	/
CCN(CC)c1nc2c(S(=O)(=O)c3ccc(C)cc3)nnn2c2ccsc12	-19%	/	3%	14%	-5%	-44%
Cn1c2ccccc2c2cc(/C=N/NC(=O)c3ccccc3F)ccc21	?	-2	-1%	-2%	23µM*	-23%
Cc1ccc(C(=O)NC(=S)Nc2ccc(N3CCOCC3)cc2)c(C)c1	23µM*	2	11%	-10%	-1%	2%
O=C(Nc1cccc2c(=O)cc(-c3nn[nH]n3)oc12)c1ccc(OCCCCc2ccccc2)cc1	-14%	/	/	/	9%	/
COc1ccc(C(=O)NCCNc2nc3cc(C)cc(C)c3cc2C#N)c(OC)c1	?	0	/	/	?	/
Cc1cccc(N2CCN(C(=O)c3cc4n(n3)C(C(F)(F)F)CC(c3ccco3)N4)CC2)c1C (stereo not drawn)	15µM*	-55*	0%	?	21µM*	-74%
CN(c1cccc(Cl)c1)S(=O)(=O)c1cccc(C(=O)NN2CCOCC2)c1	0%	5	1%	6%	12%	0%
COc1ccc(CNC(=O)c2ccc3nc(CCc4ccccc4)oc3c2)cc1	-23%	/	5%	?	?	-11%
Cc1ccc(-n2ncc(C(=O)NCCCN3CCc4ccccc4C3)c2C2CCN(C(=O)OC(C)(C)C)CC2)cc1C	?	/	-3%	?	?	16µM*
O=C(Cn1c2ncccc2c(=O)n1-c1ccccc1)Nc1ccc(Cl)cc1C(F)(F)F	?	/	0%	0%	?	5%
CCOC(=O)c1cc(S(=O)(=O)N2CCN(c3ccccc3OC)CC2)[nH]n1	-17%	/	-1%	-26%	-15%	-7%
Cn1ccc2cc(S(=O)(=O)N3CCN(S(=O)(=O)c4c(F)cccc4F)CC3)ccc21	/	/	-5%	/	/	/
